Screening results from PubChem.
hcDAF-12 act = activators of H. contortus DAF-12 nuclear receptor; HEK293 hcDAF-12 lit1-tk-luc reporter, luminescence; 0% DMSO, 100% Δ7-dafachronic acid; activation, % at 6.8 µM; 370,000 compounds, 1.4% hits; AID 652067;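 active = activation above the mean of all tested compounds plus 3 SD, cut at about 5.5% in these data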;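 also: 100% = response to 3 µM Δ7-dafachronic acid high control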
esBAF inh = inhibitors of esBAF chromatin remodeling in mouse ES cells; reporter increase, % at 12.5 µM; AID 602393; 350,000 compounds, 2% hits; Bmi1-luciferase knock-in reporter, 24 h; 100% = twice the neutral-well signal; in the data active = activation above about 40%;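 also: 0% = median of the plate's neutral control wells and 100% = double that signal; a rise in the Bmi1 reporter signal indicates esBAF inhibition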
ssDAF12 agonist = activates DAF-12 receptor from parasite S. stercoralis; 370,000 compounds, 1% hits; AID 652126; HEK293 ssDAF-12/GRIP1 lit1-tk-luc reporter, luminescence; % of 3 µM dafachronic acid response; activation, % at 6.8 µM;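 active = activation above the mean over all tested compounds plus 3 SD, cut at about 0.9% in these data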;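 also: 0% = DMSO-only wells and 100% = 3 µM delta7-dafachronic acid wells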
hgDAF12 agonist = agonists of H. glycines DAF-12 nuclear receptor; HEK293 GAL4-hgDAF12 UAS-luciferase reporter, agonist luminescence; normalized to butyrate control; activation, % at 6.8 µM; 370,000 compounds, 1.8% hits; AID 687014;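 active = activation above a cutoff set at the mean of all screened compounds plus 3 SD, cut at about 10% in these data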;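 also: 0% = DMSO wells and 100% = sodium butyrate wells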
DAX1 StAR inh = inhibitors of DAX1 repression of SF-1 activated StAR promoter. AID 652010. 370,000 compounds, 1.1% hits. inhibition, % at 6.8 µM. HEK293T StAR-luciferase reporter, SF-1/DAX-1 repression relief;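 active = inhibition above the mean over all tested compounds plus 3 SD, cut at about 3.6% in these data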;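 also: 0% = DAX-1 cells with DMSO and 100% = cells lacking DAX-1 with DMSO; higher inhibition means more luminescence from relief of DAX-1 repression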
Wnt bcat act = Wnt/beta-catenin pathway activation | Wnt/beta-catenin reporter cell assay, activator, plate reader | activation, % at 9.35 µM | AID 743398 | 300,000 compounds, 1.2% hits; in the data active = activation above about 30%, passing the limit was not always enough;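 also: 0% = neutral control wells and 100% = positive control wells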
* hit, by the source's call; / = no result given. The list is not random: actives were taken first. Their share in the collection is about 4.2%.

SMILES	hcDAF-12 act	esBAF inh	ssDAF12 agonist	hgDAF12 agonist	DAX1 StAR inh	Wnt bcat act
Cc1nn(-c2ccccc2)c2sc(C(=O)O)cc12	-1	7	-1	4	0	/
O=C(Nc1ccncc1)Nc1ccccn1	-2	-3	-1	-2	0	/
CCCCCn1cnc2sc(CC)cc2c1=O	1	/	-1	12*	3	22
CCOc1ccc(C(=O)Nc2ccc3c(c2)OCCO3)cc1OC	1	67*	-2	6	2	-1
CC(=O)Nc1ccc(CC(=O)Nc2ccc3c(c2)OC2(CCCC2)O3)cc1	1	46*	-1	10	2	-6
O=C(Nc1cccc(-c2nc3ncccc3o2)c1)c1cc2ccccc2o1	-2	/	-1	-1	-1	-3
COc1c(O)cnn(-c2ccccc2)c1=O	1	/	-1	0	0	1
C[C@H](CO)N1C[C@H](C)[C@@H](CN(C)Cc2cncnc2)Oc2ncc(-c3ccc(F)cc3)cc2C1=O	/	-2	/	/	/	/
CCN(CC)C(=O)C1CCCN(C(=O)c2ccc3nc(-c4cccc(OC)c4)oc3c2)C1 (configuration not stated)	1	/	-1	2	1	9
O=Nc1c(-c2c(O)[nH]c3cc(Br)ccc23)[nH]c2ccccc12	2	111*	0	2	0	77*
Cc1ccccc1OCCn1c(=O)sc2ccccc21	-2	63*	-1	-1	0	-1
O=C(CSc1nnc(-c2ccccc2)n1Cc1ccccc1)NNC(=O)c1ccccc1O	-3	/	-1	-2	-1	-12
COc1ccc(CN(C)C[C@H]2OCCCC[C@H](C)Oc3ccc(NC(=O)NC(C)C)cc3C(=O)N([C@H](C)CO)C[C@@H]2C)cc1	/	-9	/	/	/	/
COc1ccccc1/C=C/C(=O)NCCC1=CCCCC1	2	/	0	12*	3	53*
CCOc1cccc(-c2cc(C(=O)NN)[nH]n2)c1	1	/	-2	11*	0	1
CC1CCC(NC(=O)C2c3ccccc3C(=O)N2CCCN2CCOCC2)CC1 (configuration not stated)	-1	-7	1.0*	-2	-1	-6
COC(=O)c1sc2nc(-c3ccco3)ccc2c1N	3	-22	0	11*	3	/
Cc1cccc(C)c1NC(=O)c1cnn(-c2ccccc2)c1C	0	-3	-1	1	-1	2
CO[C@H]1CN(C)C(=O)c2ccc(NC(=O)C3CCC3)cc2OC[C@H](C)N(C(=O)CN(C)C)C[C@H]1C	/	1	/	/	/	/
Cc1noc(C)c1NC(=O)Nc1ccc2c(c1)CC(=O)N([C@H](C)CO)C[C@@H](C)[C@@H](CN(C)Cc1ccc(Cl)c(Cl)c1)O2	/	1	/	/	/	/
CCNC(=O)C[C@H]1C=C[C@H](NC(=O)NC2CCCCC2)[C@@H](CO)O1	/	-4	/	/	/	/
O=C(CSc1nc2ccccc2[nH]1)NCc1ccccc1	0	43*	-1	3	2	18
C/C(=N\Nc1ccc([N+](=O)[O-])cc1)c1cccc(N)c1	1	85*	-2	8	-1	26
O=C1CCCCCN1CP(=O)(O)CN1CCCCCC1=O	-1	-2	-1	13*	0	-1
Cc1ccc(CSc2nnc(NC(=O)C3COc4ccccc4O3)s2)cc1 (configuration not stated)	-1	7	0	1	1	-3
SMILES	hcDAF-12 act	esBAF inh	ssDAF12 agonist	hgDAF12 agonist	DAX1 StAR inh	Wnt bcat act
O=C(Nc1ccccc1)c1ccncc1	-1	-4	-1	-1	0	-1
CCCN(C)C[C@H]1Oc2ncc(-c3cccnc3)cc2C(=O)N([C@@H](C)CO)C[C@H]1C	/	-6	/	/	/	/
O=c1c2cc3cc(Cl)ccc3nc2ncn1N1CCCCC1	3	/	0.9*	6	3	/
COC(=O)N(C)C[C@H]1OCc2ccccc2-c2c(n(C)c3ccccc23)C(=O)N([C@@H](C)CO)C[C@@H]1C	/	-2	/	/	/	/
CCC(=O)N1CCN(c2ccc(NC(=O)c3ccc(Br)o3)cc2)CC1	-1	/	-1	0	0	-7
O=C(C[C@@H]1CC[C@@H]2NC[C@H](O)COC[C@H]2O1)NCc1ccc(Oc2ccccc2)cc1	/	1	/	/	/	/
COC(=O)c1cccc(C(=O)Nc2cnc3ccccc3c2)n1	5	59*	0	1	-1	/
O=C(Nc1nc(-c2cccs2)cs1)c1ccco1	4	/	0	11*	4.1*	9
Cc1cccc(-c2nnc(NC(=O)c3cccs3)s2)c1	-1	47*	-1	-1	0	28
c1ccc2c(c1)NC1(CCCCC1)n1c-2nc2ccccc21	4	23	-1	11*	2	10
CSCC(=O)N1CCc2ccc(NC(=O)c3ccccc3Cl)cc2C1	-1	66*	0	1	0	15
CC(C)(C)c1ccc(C(=O)Nc2ccc(Cl)cc2)cc1	2	/	0	5	1	15
O=C(Cn1cc2c(n1)CCCCC2)NC1CCCCCC1	-1	47*	-1	1	1	5
Cn1cnc(S(=O)(=O)NCc2cccs2)c1	0	-1	1.6*	1	0	/
CC(=O)Nc1c(O)nc(SCC(=O)Nc2cccc(C)c2)[nH]c1=O	0	-1	-1	0	0	/
CC[n+]1c(/C=C/c2ccc(N(C)C)cc2)ccc2ccccc21	-10	/	-3	-15	-4	/
Cc1ccc(C(=O)NNC(=O)c2ccco2)cc1	4	51*	-1	4	1	21
c1ccc(-c2nc(-c3cccnc3)cs2)cc1	3	52*	0	5	1	11
CC(=O)C1=C(c2cccc([N+](=O)[O-])c2)N(C(C)=O)n2c(C)nnc2S1	0	/	-1	-3	-2	75*
O=C(c1cccs1)N1CCN=C1SCc1ccc(F)cc1	-2	/	-2	0	0	37*
FC(F)(F)c1cc(Cc2nc3ccccc3n2C(CCc2ccccc2)c2nc3ccccc3[nH]2)cc(C(F)(F)F)c1 (configuration not stated)	0	/	-2	6	3.9*	7
